aSyn rescue = rescues yeast growth from alpha-synuclein toxicity | 370,000 compounds, 0.14% hits | AID 652106 | Yeast expressing alpha-synuclein, growth rescue, BacTiter-Glo, 24 h | Potency, µM (series often up to 46.1 µM), usual class: activators; also: nearly all actives have a fitted effect of over 65% in size
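Galactose-induced alpha-syn yeast (OD600=0.02, raffinose-pregrown) + pinned cpd, 24 hr, 30 deg C; growth by BacTiter-Glo luminescence. Growth restoration scores as activation.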
ClpP mod = qHTS Assay for Activators of ClpP | Potency, µM (doses to about 57.5 µM) | purified B. subtilis ClpP, FRET peptide cleavage, 20 min | 340,000 compounds, 1.9% hits | ATP-dependent Clp protease proteolytic subunit (Bacillus subtilis (strain 168)), P80244 | AID 651965, 2013; active = well fitted falling curve with a large enough effect; inconclusive = small, poorly fitted or top-dose-only effect; inactive = no such curve, though single readings can be large or run the other way; also: the source files actives as falling curves though it sought activators and does not explain the sign; nearly all actives have a fitted effect of over 65% in size
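Buffer: 100 mM Tris/HCl pH8, 100 mM KCl, 0.05% low protease BSA, 2.5% glycerol, 0.01% Tween-20. ClpP 10 microg/mL final; 20 min RT; delta FRET normalized to ADEP and DMSO controls.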
TDP-43 yeast inh = rescues yeast growth from TDP-43 toxicity; AID 652104; Potency, µM (doses to about 46.1 µM), hits mostly activators; TDP-43 expressing yeast growth rescue, BacTiter-Glo, 24 h; 410,000 compounds, 1.8% hits; also: nearly all actives have a fitted effect of over 50% in size
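Yeast cells expressing TDP-43 under galactose induction are exposed to compounds for 24 hr at 30 deg C. BacTiter-Glo luminescence measures growth, so protective compounds score as activators.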
MmCpn inh = M. maripaludis TRiC chaperonin inhibition; AID 504842; purified Mm-Cpn ATPase, ADP Transcreener TR-FRET; Potency, µM (top dose mostly 76.9 µM), most hits filed as inhibitors; 330,000 compounds, 0.031% hits; also: nearly all actives have a fitted effect of over 80% in size
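ATP (10 uM final) was added to archaeal chaperonin (25 nM final) after 10 min exposure to test compound at 37°C; after 30 min further incubation, ADP was detected by competitive TR-FRET.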
FUS suppressor = rescues growth of FUS-expressing yeast | S. cerevisiae FUS-expressing, growth rescue, OD600, 24 h | Potency, µM (doses to about 76.6 µM), actives largely listed as activators | 390,000 compounds, 0.24% hits | AID 1347120; also: nearly all actives have a fitted effect of over 55% in size
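Cultures pregrown in 2.5% raffinose medium are shifted to minimal medium containing 2% galactose to express toxic FUS. Compounds are tested at several concentrations. After 24hr at 30C, growth is quantified at 600 nm absorbance.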
Abeta rescue = restores growth of yeast expressing A-beta42 peptide; AID 1347071; yeast expressing A-beta42, growth rescue, OD600, 48 h; response scale: 0% DMSO, 100% iron-clioquinol control; 410,000 compounds, 0.063% hits; Potency, µM (highest dose often 46.1 µM), usual class: activators; also: nearly all actives have a fitted effect of over 55% in size
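Yeast growth medium received pinned compounds, then yeast cells expressing toxic A-beta were added; plates incubated at 30 C for 48 hr. Growth read as absorbance at 600 nm, normalized to DMSO and equimolar FeCl3 plus clioquinol controls.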
Hits are given with their value; [ ] = remark or other dose. This is a sample that favours compounds with a hit; in the whole collection about 3.6% have one here. Unless noted, calls follow the shape of the dose curve; as a rule, active = well fitted curve in the direction sought with a large enough effect; inconclusive = small, poorly fitted or top-dose-only effect, or another doubt; inactive = no such curve, though single readings can be large; an effect the other way counts as inactive or inconclusive.

Screening Nc1nonc1-n1nnc(C(=O)N/N=C/c2ccc(Br)cc2)c1-c1ccc2c(c1)OCO2 returned aSyn rescue inactive, ClpP mod 25.1µM, TDP-43 yeast inh inactive, MmCpn inh inactive, FUS suppressor inactive and Abeta rescue inactive.
`C/C(=N\NC(=O)c1c[nH]c2ccccc12)c1ccccn1` gave aSyn rescue inactive, TDP-43 yeast inh inactive, MmCpn inh inactive, FUS suppressor inactive and Abeta rescue inactive.
Screening COc1ccccc1-c1noc(-c2cccnc2)n1 returned aSyn rescue inactive, ClpP mod inactive, TDP-43 yeast inh 11µM, MmCpn inh inactive, FUS suppressor inactive and Abeta rescue inactive.
Screening COc1cc(C2C(C(=O)c3ccc(C)o3)=C(O)C(=O)N2CCCn2ccnc2)cc(OC)c1OC (centres undefined) returned aSyn rescue inactive, ClpP mod 25µM, TDP-43 yeast inh inactive, MmCpn inh inactive, FUS suppressor inactive and Abeta rescue inactive.
For Cc1nn(C)c2c1c(C(F)(F)F)cc(=O)n2CC(=O)N1CCN(c2ccccc2F)CC1 the results were ClpP mod inactive, TDP-43 yeast inh 22.4µM, FUS suppressor inconclusive and Abeta rescue inactive.
Brc1c(CSc2nncn2-c2ccccc2)nc2sccn12 was read as aSyn rescue inactive, ClpP mod inactive, TDP-43 yeast inh inactive, MmCpn inh inactive, FUS suppressor inactive and Abeta rescue inactive.
Cc1cccc(CNC(=O)C2CCN(c3nnc(-n4c(C)ccc4C)s3)CC2)c1 was read as ClpP mod inactive, TDP-43 yeast inh inactive, FUS suppressor inactive and Abeta rescue inactive.
`COc1cc(NC(=O)CC(c2cccs2)N2Cc3ccccc3C2=O)cc(OC)c1OC` (centres undefined) gave aSyn rescue inactive, ClpP mod inactive, TDP-43 yeast inh inactive, FUS suppressor inactive and Abeta rescue inactive.
Screening CN(C)CCNC(=O)c1ccc(-c2nn(C)c(=O)c3ccccc23)cc1 returned ClpP mod inactive, TDP-43 yeast inh inactive, MmCpn inh inactive, FUS suppressor inactive and Abeta rescue inactive.
CCOC(=O)C1CCCN(C(=O)c2ccc3nc(-c4ccccc4)c(-c4ccccc4)nc3c2)C1 (centres undefined) was read as aSyn rescue inactive, ClpP mod inactive, TDP-43 yeast inh inactive, MmCpn inh 40µM, FUS suppressor inconclusive and Abeta rescue inactive.
For Cc1ccc(Nc2cc(C(=O)NCc3cccs3)c3ccccc3n2)c(C)c1 the results were ClpP mod inactive, TDP-43 yeast inh inactive, FUS suppressor inactive and Abeta rescue inactive.
`CC(C)(N[C@@H](Cc1c[nH]c2ccccc12)C(=O)NCCCc1ccccc1)C(=O)NCc1ccccc1` gave FUS suppressor inactive.
Cc1cccc(-n2nnnc2S(C)(=O)=O)c1 was read as ClpP mod inactive, TDP-43 yeast inh 17.8µM, FUS suppressor inactive and Abeta rescue inactive.
CCOC(=O)C1CCN(C(=O)CCc2c(C)nc3cc(-c4ccccc4)nn3c2C)CC1 was read as aSyn rescue inactive, ClpP mod inactive, TDP-43 yeast inh 18µM, MmCpn inh inactive, FUS suppressor inactive and Abeta rescue inactive.
Cc1[nH]c2ccccc2c1C(c1c[nH]c2ccccc12)c1c(C)[nH]c2ccccc12 was read as aSyn rescue inactive and ClpP mod inactive.
`CSc1ccc(CNC(=O)C2CCN(c3nnc(-n4cccc4CNc4ccc(C)cc4)s3)CC2)cc1` gave ClpP mod inactive, TDP-43 yeast inh inactive, FUS suppressor 35µM and Abeta rescue inactive.
For COc1ccc(CC(=O)Nc2nc3c(s2)CC(C)CC3)cc1 (centres undefined) the results were ClpP mod inactive, TDP-43 yeast inh 13µM, FUS suppressor inactive and Abeta rescue inconclusive.
Cc1ccc(CNS(=O)(=O)c2ccc(C)s2)cc1 was read as aSyn rescue inactive, ClpP mod inactive, TDP-43 yeast inh inconclusive, MmCpn inh inactive, FUS suppressor inactive and Abeta rescue inactive.
For COc1cccc(CCNC(=O)c2c(O)nc3ccccn3c2=O)c1 the results were ClpP mod inactive, TDP-43 yeast inh inactive, FUS suppressor inactive and Abeta rescue inactive.
Cc1cc(C)n(-c2nc(NCCCO)c3c4c(sc3n2)CCCC4)n1 was read as aSyn rescue inactive, ClpP mod 18µM, TDP-43 yeast inh inconclusive, MmCpn inh inactive, FUS suppressor inactive and Abeta rescue inactive.
For COc1ccc(C(=O)NCC(=O)OCC(=O)c2ccccc2Br)cc1OC the results were aSyn rescue inactive, ClpP mod inactive, TDP-43 yeast inh inactive, FUS suppressor inactive and Abeta rescue inactive.
Screening CN(c1ccccc1)S(=O)(=O)c1ccc(NC(=S)NC(=O)C2CC2)cc1 returned aSyn rescue inactive, ClpP mod inactive, TDP-43 yeast inh 18µM, MmCpn inh inactive, FUS suppressor inactive and Abeta rescue inactive.
`COc1ccc(N2CCN(C(=O)c3cccn4c(=O)c5ccc(Cl)cc5nc34)CC2)cc1` gave ClpP mod inactive, TDP-43 yeast inh inactive, FUS suppressor inactive and Abeta rescue inactive.
`CCN(CCCNC(=O)c1cc2c(=O)[nH]c3ccc(C)cc3c2s1)Cc1ccccc1` gave ClpP mod 14.1µM, TDP-43 yeast inh inactive, FUS suppressor inactive and Abeta rescue inactive.
Screening CCOc1ccc(/C=C/C2=Cc3c(sc(NC(=O)CSc4n[nH]c(N)n4)c3C#N)C(C)(C)C2)cc1 returned aSyn rescue inactive, ClpP mod inactive, TDP-43 yeast inh inactive, MmCpn inh inactive, FUS suppressor 8.9µM and Abeta rescue inactive.
`COc1ccc(CNC(=O)c2cc3cccc4c3n2CC(C)S4)cc1OC` (centres undefined) gave ClpP mod 32µM, TDP-43 yeast inh inactive, FUS suppressor inconclusive and Abeta rescue inactive.
`CC(NS(=O)(=O)OCC(Cl)(Cl)Cl)c1ccc(C(C)(C)C)cc1` (centres undefined) gave aSyn rescue inactive, ClpP mod inactive, TDP-43 yeast inh inactive, MmCpn inh inactive, FUS suppressor inactive and Abeta rescue inactive.
For CCCCCc1ccc(-c2cn(Cc3ccc4c(c3)C(=O)c3ccccc3C4=O)nn2)cc1 the results were ClpP mod inactive.
CCCCCC[C@H](CN(CCCC)S(C)(=O)=O)c1ccccc1 was read as FUS suppressor inactive.
Screening COc1cc(NC(=O)Nc2c[nH]c(=O)[nH]c2=O)cc(OC)c1OC returned ClpP mod inactive, TDP-43 yeast inh inactive, FUS suppressor inactive and Abeta rescue inactive.
For CN(C)CCNC(=O)c1cc2ccccc2oc1=O the results were aSyn rescue inactive, ClpP mod 28µM, TDP-43 yeast inh inactive, MmCpn inh inactive, FUS suppressor inactive and Abeta rescue inactive.
